Rows were chosen to be rich in hits. Some 0.32% of all compounds tested hit in one or more screens of this group.
MLL CXXC-DNA inh: blocks binding of human MLL CXXC domain to DNA; Q03164; actives 0.037% (n = 290,000); AID 2662; Potency, µM (titrated, usually from 115 µM), inactives show at the highest dose activity change, negative = inhibition, usual class: inhibitors; MLL-CXXC / FITC-HOXA9 DNA fluorescence polarization; active = well fitted inhibition curve with a large enough effect in the polarisation, with a control signal flat, not every such curve was filed as active; inconclusive = small, poorly fitted or top-dose-only effect, or effect the other way, or a change in a side signal; inactive = no such curve, though single readings can be large or run the other way; the % refers to the polarisation; also: potency is read from the fitted curve at half-maximal effect
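Steps: dispense CXXC domain solution (7 uM) → pin compounds or unlabeled HOX-A9 DNA control → 5 min ambient → add FLSN-HOX-A9 solution (50 nM) → spin → 30 min ambient → fluorescence polarization. Tris pH 7.5/NaCl/DTT/BSA buffer.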
Menin-MLL FL inh: displaces fluorescein MLL peptide from human menin. FP activity change, % at 61.4 µM. 290,000 tested, under 10 active. AID 1766. Fluorescence polarization, fluorescein-MLL peptide displacement from menin; active = well fitted curve in the direction sought with a large enough effect in the polarisation, not every such curve was filed as active; inconclusive = small, poorly fitted or top-dose-only effect, or effect the other way, or a change in a side signal; inactive = no such curve, though single readings can be large or run the other way; the % refers to the polarisation; also: % of control where 0% means no effect
TRPV1 PAM: human TRPV1 potentiation; Q8NER1; TRPV1-expressing cells, Fluo-8 calcium influx, capsaicin EC20 potentiation; potentiation, % at 8.33 µM; actives 0.02% (n = 320,000); in the data active = potentiation above about 80%; inconclusive = between about 30% and that limit; also: 0% is about no effect
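TRPV1-expressing cells were cultured overnight at 35.5C and loaded with Fluo-8 calcium dye for 40 to 90 min at room temperature. After a 10 s baseline, compound was added and calcium influx was read kinetically for 3 min (ex 480/em 520 nm).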
Menin-MLL TR inh: inhibitors of human menin-MLL interaction, mutant MLL peptide; O00255; Menin + Texas Red MLL mutant peptide, fluorescence polarization; Potency, µM (highest dose often 61.6 µM), for inactives: at the highest dose FP activity change, negative = inhibition, usual class: inhibitors; actives 0.23% (n = 270,000); AID 1768; active = well fitted inhibition curve with a large enough effect in the polarisation, with a control signal flat, not every such curve was filed as active; inconclusive = small, poorly fitted or top-dose-only effect, or effect the other way, or a change in a side signal; inactive = no such curve, though single readings can be large or run the other way; the % refers to the polarisation; also: potency is read from the fitted curve at half-maximal effect; % of control where 0% means no effect
TRPV1 ag: agonists of human vanilloid receptor 1 (TRPV1); Q8NER1; TRPV1-expressing cells, Fluo-8 calcium influx, agonist mode; activation, % at 8.33 µM; actives 0.19% (n = 320,000); in the data active = activation above about 80%; inconclusive = between about 30% and that limit; also: 0% is about no effect
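Cells expressing TRPV1 were dye-loaded with Fluo-8 and read kinetically: 10 s baseline, 3 min after compound (agonist portion), then 2 min after EC20 capsaicin (allosteric enhancer portion). Calcium-bound dye fluorescence at 480/520 nm.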
* hit, by the source's call; ? = inconclusive; . = no result given; [ ] = remark or other dose.

SMILES | MLL CXXC-DNA inh | Menin-MLL FL inh | TRPV1 PAM | Menin-MLL TR inh | TRPV1 ag
CCOC(=O)[C@H]1[C@H]2COc3ccc(Br)cc3[C@@H]2N2C(=O)c3cc(Br)ccc3NC(=O)[C@@]12C | . | . | 25 | . | 83*
O=C(NCc1nc2ccccc2[nH]1)c1cccc(S(=O)(=O)N2CCOCC2)c1 | 25% | 2 | 30 | 2% | 5
O=C(O)c1cc(=O)c2c3nc4ccccc4oc-3cc(=O)c2[nH]1 | -12% | 9 | . | 40µM* | .
O=C(Nc1cccc(S(=O)(=O)N2CCOCC2)c1)c1cccc(S(=O)(=O)N2CCCCC2)c1 | . | . | -20 | . | 16
CCOc1ccc(NC(=O)c2ccc(S(=O)(=O)N(C)C)cc2)cc1 | 4% | 3 | -4 | 1% | ?
Cc1ccc2c(=O)c3cccc(CC(=O)O)c3oc2c1C | . | 0 | . | -13% | .
CC(C)CCNC(=O)C1CCN(Cc2cccc(OCc3ccccc3)c2)CC1 | 21% | -10 | 27 | -19% | 92*
NC(=O)C1CCN(C(=O)CCSCc2ccc(Cl)c(Cl)c2)CC1 | 2% | 0 | 14 | 9% | 88*
C/C(=N\Nc1ccc2nncn2n1)c1ccc(Cl)s1 | 2% | -2 | -11 | . | 115*
COc1ccccc1NC(=O)CCCCCN1C(=O)c2cccc([N+](=O)[O-])c2C1=O | -11% | -3 | -3 | -1% | 2
O=C(O)CCCC(=O)Nc1nc(-c2ccc(F)cc2)cs1 | 25% | -2 | 7 | -3% | 3
Cc1sc2ncnc(Nc3ccc(O)cc3)c2c1C | 2% | 1 | . | . | .
COc1ccc(OC)c(-c2csc(NC(=O)C3COc4ccccc4O3)n2)c1 (configuration not stated) | 15% | -4 | -26 | -26% | 1
COc1ccc(NS(=O)(=O)c2cc(NC(=O)/C=C/c3cc(OC)ccc3OC)ccc2N2CCCCC2)cc1 | 3% | 0 | -20 | 10µM* | -5
CCOC(=O)N1CCC(n2c(SCC(=O)N3CCC(C)CC3)nc3ccccc3c2=O)CC1 | 4% | -1 | -9 | ? | 81*
O=[N+]([O-])c1cc([N+](=O)[O-])c(Oc2c(F)ccc(F)c2F)cc1NN1CCCCC1 | 1% | -2 | 8 | 16% | 80*
Cc1ccc(C(=O)NCCc2ccccc2)cc1 | 0% | 0 | -12 | -2% | 84*
C=C[C@@H](C1=CC(=O)C(OC)=C(OC)C1=O)c1ccccc1 | . | 3 | . | 2% | .
Cc1ccc(C(=O)Nc2ccc(S(=O)(=O)N3CCCC3)cc2)cc1 | 47% | 4 | -40 | 35% | 85*
CCOC(=O)[C@H]1[C@H]2COc3ccc(C)cc3[C@@H]2N2C(=O)c3cc(F)c(F)cc3NC(=O)[C@@]12C | . | . | 5 | . | 81*
CC(C)c1ccc(/C=N\NC(=O)c2ccc(Cn3cccn3)o2)cc1 | -6% | 2 | 8 | -1% | 82*
CCOC(=O)/C(C#N)=C/C=C1\C=Cc2ccccc2N1CC | 177% | ? | 4 | 25µM* | 10
C1=C(CCNc2ncnc3c2[nH]c2ccccc23)CCCC1 | 9% | 3 | -29 | 17% | 80*
Cc1cccc(NC(=O)c2ccc(S(=O)(=O)C(F)F)cc2)c1C | 13% | 4 | 12 | 1% | 87*
CCNC(=O)[C@@H]1CCCN1C(=O)[C@H](CCCN=C(N)N)NC(=O)[C@H](CC(C)C)NC(=O)[C@@H](Cc1c[nH]c2ccccc12)NC(=O)[C@H](Cc1ccc(O)cc1)NC(=O)[C@H](CO)NC(=O)[C@H](Cc1c[nH]c2ccccc12)NC(=O)[C@H](Cc1cnc[nH]1)NC(=O)[C@@H]1CCC(=O)N1 | 2% | -1 | . | -19% | .
SMILES | MLL CXXC-DNA inh | Menin-MLL FL inh | TRPV1 PAM | Menin-MLL TR inh | TRPV1 ag
O=C(CCc1ccncc1)N1CCCC(Nc2ccc(F)cc2)C1 (configuration not stated) | -1% | . | -13 | . | 14
Cc1ccc(N2CCN(C(=O)Nc3cccc([N+](=O)[O-])c3)CC2C)cc1 (configuration not stated) | 10% | 2 | 1 | ? | 83*
CC1=C(C(=O)O)N2C(=O)C(NC(=O)C(N)c3ccccc3)C2SC1 (configuration not stated) | . | 4 | . | 3% | .
COc1ccc(OC)c(-c2csc(NC(=O)C3c4ccccc4Oc4ccccc43)n2)c1 | 11% | 7 | 29 | 14µM* | -2
O=C(Nc1ccc(NC(=O)c2ccc(Cl)c(S(=O)(=O)N3CCOCC3)c2)cc1)c1ccccc1 | -3% | 3 | 9 | 23% | -1
Cc1ccc(S(=O)(=O)Cc2ccc(C(=O)NCCc3ccccc3)o2)cc1 | -4% | -2 | -27 | -5% | 81*
CCCN1CCC(=O)N(C(CSc2ccc(C)cc2)CC(C)C)CC1 (configuration not stated) | . | 1 | . | -14% | .
COc1ccc(C2=Nn3c(nnc3-c3ccc(OC)cc3OC)SC2)c(OC)c1 | . | -6 | . | ? | .
